Assay outcomes as filed in PubChem BioAssay.
HT1080 IDH1KD tx: qHTS for induction of synthetic lethality in tumor cells producing 2HG: qHTS for the HT-1080-IDH1KD cell line. Potency, µM (top dose mostly 46.1 µM), for inactives: at the highest dose activity, negative = toxicity, actives largely listed as cytotoxic. HT-1080 IDH1 knockdown viability, ATP luminescence, 48 h. AID 686971, 2013. actives 2% (n = 360,000);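 also: potency is read from the fitted curve at half-maximal effect; 0% = DMSO wells and -100% = cell-free medium wells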
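Using the IDH1-knockdown HT-1080 line run in the same batch and compound series as the NT line, viability after 48 h at 37 °C was determined by CellTiter-Glo luminescence and expressed as % activity.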
TDP1 cell CPT: qHTS for Inhibitors of human tyrosyl-DNA phosphodiesterase 1 (TDP1): qHTS in cells in presence of CPT | AID 686979, 2013 | actives 12% (n = 420,000) | chicken DT40 Tdp1-/-;hTDP1 cells + 20 nM CPT, ATP luminescence, 48 h | Potency, µM (series often up to 46.2 µM), without a hit: at the top dose activity change, negative = growth inhibition, most hits filed as inhibitors; also: potency is read from the fitted curve at half-maximal effect; nearly all actives have a fitted effect of over 55% in size
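Cell growth measured by CellTiter-Glo luminescence after a minimum 48 h, 37 C compound exposure with 20 nM CPT in Tdp1-knockout DT40 cells stably expressing hTDP1, seeded 400/well; qHTS titration format.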
IL-1B inflam inh: qHTS for Inhibitors of Inflammasome Signaling: IL-1-beta AlphaLISA Primary Screen. THP-1 LPS/ATP IL-1B secretion, AlphaLISA, 16 h; stronger effect = lower value. activity change, % at 57.5 µM. actives 4.7% (n = 360,000). AID 743279, 2014; in the data active = activity change below about -50%; inconclusive = mostly about -30% to -49%
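Secreted IL-1B measured by AlphaLISA bead assay after 16 h compound exposure of THP-1 cells; compounds (final up to 57.5 uM) added 1 h before LPS (250 ng/mL) and ATP (1.25 mM) stimulation; lower signal means less secretion.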
12-LOX inh: Primary qHTS assay for inhibitors of human arachidonate 12S-lipoxygenase (ALOX12): Round 2; Potency, µM (doses to about 108 µM), for the others: at the highest dose activity change, negative = inhibition, usual class: inhibitors; actives 1.1% (n = 580,000); purified 12hLO, xylenol orange hydroperoxide absorbance; also: potency is read from the fitted curve at half-maximal effect
Target sequence (P18054 whole entry, looked up): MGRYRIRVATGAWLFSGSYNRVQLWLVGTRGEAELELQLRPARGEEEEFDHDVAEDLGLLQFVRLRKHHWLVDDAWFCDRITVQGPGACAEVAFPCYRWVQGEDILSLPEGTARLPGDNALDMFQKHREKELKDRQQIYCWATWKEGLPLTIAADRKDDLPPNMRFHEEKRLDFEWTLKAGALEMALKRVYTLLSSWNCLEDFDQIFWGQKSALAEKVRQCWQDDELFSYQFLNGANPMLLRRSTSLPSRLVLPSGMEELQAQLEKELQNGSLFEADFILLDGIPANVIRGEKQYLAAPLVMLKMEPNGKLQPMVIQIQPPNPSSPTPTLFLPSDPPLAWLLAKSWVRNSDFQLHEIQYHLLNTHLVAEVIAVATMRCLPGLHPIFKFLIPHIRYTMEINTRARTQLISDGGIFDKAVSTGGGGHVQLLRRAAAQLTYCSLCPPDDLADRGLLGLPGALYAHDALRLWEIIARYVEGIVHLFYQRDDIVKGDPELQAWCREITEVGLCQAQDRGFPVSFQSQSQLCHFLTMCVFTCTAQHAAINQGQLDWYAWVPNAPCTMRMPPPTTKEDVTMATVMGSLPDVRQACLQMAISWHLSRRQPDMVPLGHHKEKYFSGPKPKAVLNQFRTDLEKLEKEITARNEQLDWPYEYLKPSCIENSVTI
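Hydroperoxide product was detected by ferrous iron/xylenol orange as the 573 to 405 nm absorbance ratio. Arachidonic acid at 40 uM (final) was turned over for 30 min at room temperature by 150 nM human 12hLO, pH 7.0 Hepes buffer, after 15 min compound preincubation.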
TDP1 cell noCPT: qHTS for Inhibitors of human tyrosyl-DNA phosphodiesterase 1 (TDP1): qHTS in cells in absence of CPT; Potency, µM (top dose mostly 46.2 µM), inactives show at the highest dose activity change, negative = growth inhibition, usual class: inhibitors; DT40 Tdp1-/- hTDP1 cells, no CPT, ATP luminescence, 48 h; actives 15% (n = 420,000); AID 686978, 2013; also: potency is read from the fitted curve at half-maximal effect; nearly all actives have a fitted effect of over 55% in size
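Compound effects on proliferation are scored in DT40 Tdp1-/-;hTDP1 cells in the absence of CPT. ATP levels (CellTiter-Glo luminescence) are recorded after a ≥48 hr, 37 °C incubation.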
HT1080-NT tox: qHTS for induction of synthetic lethality in tumor cells producing 2HG: qHTS for the HT-1080-NT fibrosarcoma cell line | Potency, µM (doses to about 46.1 µM), without a hit: at the highest dose activity, negative = less viability, usual class: cytotoxic | HT-1080-NT fibrosarcoma viability, CellTiter-Glo ATP luminescence, 48 h | actives 1.6% (n = 360,000);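 also: NT is the 2HG producing partner of a matched IDH1 knockdown line; potency is read from the fitted curve at half-maximal effect; 0% = DMSO-treated cells and -100% = media-only wells without cells; nearly all actives have a fitted effect of over 55% in size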
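A 48-hour cytotoxicity screen used HT-1080-NT cells plated 2 hours before compound delivery. ATP-based CellTiter-Glo luminescence measured viability, normalized to DMSO and no-cell controls.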
An asterisk follows results filed as active; ? = inconclusive; · = not tested or not shown; [ ] = remark or other dose. This excerpt belongs to a sample that is enriched for hits. Unless noted, calls follow the shape of the dose curve; as a rule, active = well fitted curve in the direction sought with a large enough effect; inconclusive = small, poorly fitted or top-dose-only effect, or another doubt; inactive = no such curve, though single readings can be large; an effect the other way counts as inactive or inconclusive. Unless noted, % is scaled to controls: 0 for no effect and ±100 for the full control effect.

SMILES	HT1080 IDH1KD tx	TDP1 cell CPT	IL-1B inflam inh	12-LOX inh	TDP1 cell noCPT	HT1080-NT tox
Cc1cccc(CNC(=O)c2ccc(NC(=O)N3CCSc4ccccc43)cc2)c1	·	16µM*	·	1%	9.2µM*	·
CS(=O)(=O)Nc1ccc(C2=NN(C(=O)c3ccccc3)C(c3cccs3)C2)cc1 (centres undefined)	-10%	?	?	9%	?	-10%
Cc1c(C(=O)OC2CCCCCC2)[nH]c2c1C(=O)CC(c1ccc(Cl)cc1)C2 (centres undefined)	·	1%	·	2%	-20%	·
Cc1ccc2c(c1)S/C(=C\c1cccc[n+]1C)N2CCO	16µM*	1.2µM*	17	0%	1.6µM*	-3%
COc1cccc(NC(=O)CSc2cc(C)c3ccccc3n2)c1	·	?	·	-24%	?	·
CCOc1ccc(C(C)=O)cc1COc1ccc(-n2cnnn2)cc1	-2%	-23%	-57*	1%	?	-1%
CCC(=C(c1ccc(OC)cc1)c1ccc(OC)cc1)c1cn(CC(O)CN(CCO)CCO)c2ccccc12 (centres undefined)	-22%	?	?	?	21µM*	?
O=c1[nH]c(=S)[nH]cc1Oc1ccc(Cl)cc1	6%	-26%	10	?	-15%	6%
CCOC(=O)C(C)Sc1ncc(-c2ccc(Cl)cc2)cn1 (centres undefined)	-8%	4.6µM*	-18	-7%	-12%	-6%
CCc1ccc(-n2c(Cc3ccccc3)nnc2SCc2nc(-c3cccs3)no2)cc1	·	23µM*	·	-28%	16µM*	·
Clc1ccccc1-c1nnc2sc(CCc3ccccc3)nn12	2%	?	0	?	?	5%
CCC1CCCCN1S(=O)(=O)c1ccc(C(=O)Nc2nnc(C3CC3)o2)cc1 (centres undefined)	?	?	84	0%	?	-28%
CCCCC(CC)CNC(=O)CCC(=O)NC1CCCCCCCCCCC1 (centres undefined)	·	·	·	-46%	·	·
CCN(CCCNC(=O)C1CCCN(S(=O)(=O)CC)C1)c1cccc(C)c1 (centres undefined)	-4%	23µM*	5	389%	15µM*	2%
CC(C)(C)OC(=O)N1CCC(c2c(C(=O)N3CCN(c4ncccn4)CC3)cnn2-c2ccc(F)cc2)CC1	·	-4%	·	-4%	-5%	·
CCCn1c(SCc2cc(=O)oc3cc(C)c(C(C)C)cc23)n[nH]c1=O	·	·	·	0%	·	·
CCCC(c1nnnn1Cc1ccc(OC)cc1)N1CCC(C(N)=O)CC1 (centres undefined)	7%	-4%	-9	?	4%	11%
O=C(c1cccc(S(=O)(=O)N2CCOCC2)c1)N(Cc1ccco1)Cc1cccs1	2%	?	1	-7%	?	0%
N#Cc1ccccc1S(=O)(=O)N1CCN(c2nc(-c3ccccc3)nc3ccccc23)CC1	13%	16µM*	4	-6%	11µM*	17%
O=C(O)c1cccc(-c2ccc(/C=N/Nc3ccc([N+](=O)[O-])cc3)o2)c1	-16%	1%	-7	?	-22%	-23%
O=S(=O)(c1ccccc1)[C@@]1(c2ccccc2)C[C@@H]2ON=C(c3cccc(-c4ccccc4)c3)[C@@H]2C1	6%	?	-1	-2%	13µM*	13%
CN(Cc1ccco1)C(=O)CSc1nc(-c2cccs2)nc2ccccc12	·	·	·	-16%	·	·
COc1cccc(NC(=O)c2sc3nc(C)c(C(=O)Nc4ccc(C)cc4C)c(-c4ccc(C)o4)c3c2N)c1	·	10µM*	·	-7%	6.5µM*	·
O=C(NCc1ccc(Cl)cc1)[C@@H]1Cc2nc[nH]c2CN1C(=O)NC1CCCCC1	·	·	·	8%[176 µM]	·	·
CCCCC(=O)Nc1nc(C)c(-c2csc(Nc3cc(Cl)ccc3OC)n2)s1	-5%	?	-11	-14%	?	-1%
SMILES	HT1080 IDH1KD tx	TDP1 cell CPT	IL-1B inflam inh	12-LOX inh	TDP1 cell noCPT	HT1080-NT tox
COc1ccc(Cl)cc1CN(C)C(=O)c1cc(OC)c(C)c(OC)c1	·	·	·	-33%	·	·
Cc1ccc(/C=C/C(=O)Nc2ccccc2C(N)=O)o1	·	?	·	-25%	10µM*	·
COc1cccc(NS(=O)(=O)c2ccc3c(c2)[C@H]2C=CC[C@H]2[C@@H](c2ccccc2Cl)N3)c1	·	8.2µM*	·	?	4.6µM*	·
O=C(NCc1cccc(Cl)c1)C1CCN(c2ncnc3nc[nH]c23)CC1	·	·	·	23%	·	·
Cc1ccc(CNC(=O)Cn2cc(S(=O)(=O)Cc3ccccc3F)c3ccccc32)cc1	·	15µM*	·	?	?	·
CCO[C@@H]1OC(C(=O)NCc2nc3ccccc3[nH]2)=C[C@H](c2ccc(C(F)(F)F)cc2)[C@H]1CCCO	-15%	?	-64*	7%	?	-12%
CC(=O)Nc1ccc(S(=O)(=O)Nc2cc(-c3cn4ccccc4n3)ccc2C)cc1	·	?	·	-25%	21µM*	·
CSc1ncc(CN2CCCC(C(=O)c3ccc(C(C)(C)C)cc3)C2)cn1 (centres undefined)	-12%	16µM*	21	-3%	23µM*	-15%
CN(C(=O)COC(=O)c1c2c(nc3ccccc13)/C(=C/c1cccc([N+](=O)[O-])c1)CCC2)C1CCS(=O)(=O)C1 (centres undefined)	5.8µM*	3.3µM*	0	-29%	5.2µM*	?
CC(C)c1ccc(NC(=O)CSc2nc3c(-c4ccccc4)c[nH]c3c(=O)n2C)cc1	·	·	·	31%	·	·
N#C/C(=C(/O)COC(=O)CSc1ccc(Cl)cc1)c1nc2ccccc2[nH]1	-3%	18µM*	-102*	-14%	5.2µM*	-3%
O=C(CCN1CCc2ccccc2C1)c1ccc2c(c1)OCCO2	-8%	5.8µM*	0	·	3.7µM*	-7%
CSc1ccc(OC2(C)CCN(Cc3ccc(C(C)C)cc3)C2)cc1 (centres undefined)	-19%	?	28	?	18µM*	-27%
c1ccc(-c2nc3ccccn3c2NC2CCCC2)nc1	?	?	11	0%	16µM*	?
CN1CCN(S(=O)(=O)c2ccc(Cl)cc2)CC1	7%	14%	1	-13%	-3%	5%
CC(C)c1cccc(NC(=O)c2cccc(CS(C)=O)c2)c1 (centres undefined)	·	·	·	16%	·	·
